Experimental data reported in PubChem BioAssay (EPA / NIEHS).
Calls of active or inactive are those of the source. How the source made its calls: active means hit-call score of the fitted dose curve at least 0.9, where 1 is the maximum; inactive means score below 0.9.

Key:
[1] = target: Transcription factor E2F1 (Homo sapiens) (UniProt Q01094); test: ATG_E2F_CIS: Attagene CIS-FACTORIAL HepG2 Assay for human E2F Transcription Factor 1 (AID 2282935); conditions: HepG2 Attagene cis-reporter, E2F reporter RNA transcripts; actives raise or lower the signal
Transcription factor E2F1 (Homo sapiens), sequence (Q01094 whole entry, looked up): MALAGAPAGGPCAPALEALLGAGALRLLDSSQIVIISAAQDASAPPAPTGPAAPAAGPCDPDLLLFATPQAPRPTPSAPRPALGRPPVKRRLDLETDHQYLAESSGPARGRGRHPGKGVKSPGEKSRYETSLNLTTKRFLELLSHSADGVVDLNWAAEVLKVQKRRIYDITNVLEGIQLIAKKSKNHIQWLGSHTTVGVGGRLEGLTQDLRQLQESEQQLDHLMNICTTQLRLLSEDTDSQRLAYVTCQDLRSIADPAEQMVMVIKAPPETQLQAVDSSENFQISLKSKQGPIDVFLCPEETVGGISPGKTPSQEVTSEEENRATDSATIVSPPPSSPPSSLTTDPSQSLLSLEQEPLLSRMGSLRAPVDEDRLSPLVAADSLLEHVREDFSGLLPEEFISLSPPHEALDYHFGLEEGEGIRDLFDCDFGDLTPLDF
Method in brief: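 Cis-element reporter mRNA induction in transiently transfected HepG2, 24 h exposure. Activity fitted in both directions relative to DMSO negative control.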

[2] = ATG_E_Box_CIS: Attagene CIS-FACTORIAL HepG2 Assay for human Enhancer Box (E-box) (AID 2282936); conditions: HepG2 E-box cis-reporter transcription, actives raise or lower the signal
Method in brief: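 Cells: HepG2 (human liver), transient MRTU transfection. Exposure 24 h. RNA → oligo(dT) RT → PCR → 6-FAM label → HpaI → CE. Activity fitted both directions relative to DMSO.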

[3] = ATG_EGR_CIS: Attagene CIS-FACTORIAL HepG2 Assay for human Early Growth Response 1 (EGR1) (AID 2282938); conditions: HepG2 Attagene CIS-FACTORIAL EGR reporter mRNA; actives raise or lower the signal
Method in brief: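 Read-out: fluorescent reporter-mRNA fragments resolved by capillary electrophoresis after RT-PCR, 24 h post-dose in transiently transfected HepG2. Endogenous transcription-factor activity reported via cis-element-regulated reporter units; gain or loss fitted relative to DMSO.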

[4] = ATG_M_19_CIS: Attagene CIS-FACTORIAL HepG2 Assay for M19 Transcription Factor (Internal Marker) (AID 2282939); conditions: HepG2 Attagene CIS-FACTORIAL M19 internal marker reporter; actives raise or lower the signal
Method in brief: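 HepG2 cells transiently transfected with cis-regulated multiplexed reporter units, dosed 24 h. Reporter mRNA quantified by RT-PCR and capillary electrophoresis; internal background marker fitted bidirectionally versus DMSO.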

[5] = ATG_ERE_CIS: Attagene CIS-FACTORIAL HepG2 Assay for Estrogen Response Element (ERE) (AID 2282940); conditions: HepG2 ERE cis-reporter, Attagene RNA transcript; actives raise or lower the signal
Method in brief: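 HepG2 cells transiently transfected with multiplexed cis-element reporter units, measuring endogenous transcription factor activity; ERE reporter mRNA quantified after 24 h exposure by RT-PCR, fluorescent labelling, HpaI digestion and capillary electrophoresis. Bidirectional change versus DMSO.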

[6] = ATG_Ets_CIS: Attagene CIS-FACTORIAL HepG2 Assay for human Erythroblast Transformation Specific (ETS) (AID 2282941); conditions: HepG2 ETS cis-reporter transcription, actives raise or lower the signal
Method in brief: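 HepG2 cells transiently transfected with cis-promoter reporter transcription units were dosed for 24 h; reporter mRNA was measured by RT-PCR, 6-FAM primer extension, HpaI digestion and capillary electrophoresis, with bidirectional fitting against DMSO baseline.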

[7] = target: Hepatocyte nuclear factor 3-beta (Homo sapiens) (UniProt Q9Y261); test: ATG_FoxA2_CIS: Attagene CIS-FACTORIAL HepG2 Assay for human Forkhead box A2 (FOXA2) (AID 2282942); conditions: HepG2 cis-reporter transcription factor activity, 24 h; actives raise or lower the signal
Hepatocyte nuclear factor 3-beta (Homo sapiens), sequence (Q9Y261 whole entry, looked up): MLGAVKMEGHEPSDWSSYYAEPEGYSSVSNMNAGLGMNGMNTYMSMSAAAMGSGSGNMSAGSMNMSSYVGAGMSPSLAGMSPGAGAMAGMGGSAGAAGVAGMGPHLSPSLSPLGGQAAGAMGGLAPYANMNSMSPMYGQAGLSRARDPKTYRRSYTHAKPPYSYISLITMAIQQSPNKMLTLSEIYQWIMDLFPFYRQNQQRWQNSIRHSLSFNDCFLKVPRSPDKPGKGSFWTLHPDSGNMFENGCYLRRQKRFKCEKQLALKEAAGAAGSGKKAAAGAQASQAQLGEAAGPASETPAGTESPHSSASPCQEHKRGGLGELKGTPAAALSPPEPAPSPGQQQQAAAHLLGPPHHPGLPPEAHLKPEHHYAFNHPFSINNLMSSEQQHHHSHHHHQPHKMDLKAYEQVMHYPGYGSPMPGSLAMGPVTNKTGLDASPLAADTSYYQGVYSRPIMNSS
Method in brief: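 Readout: fluorescent reporter transcripts resolved by capillary electrophoresis after RT-PCR. Transiently transfected HepG2, 24 h compound exposure, endogenous TF activity at cis promoter elements. Gain or loss of signal fitted relative to DMSO.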

[8] = ATG_FoxO_CIS: Attagene CIS-FACTORIAL HepG2 Assay for human Forkhead box O (FoxO) (AID 2282943); conditions: HepG2 Attagene cis-reporter, FoxO element, mRNA; actives raise or lower the signal
Method in brief: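 Endogenous transcription factor activity read from multiplexed cis-promoter reporter transcripts in transiently transfected HepG2, 24 h after dosing. Reporter RNA measured via RT-PCR plus capillary electrophoresis of FAM-labeled products; gain or loss relative to DMSO.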

[9] = ATG_GATA_CIS: Attagene CIS-FACTORIAL HepG2 Assay for human GATA Binding Protein (AID 2282944); conditions: HepG2 GATA cis-element reporter, Attagene multiplex mRNA; actives raise or lower the signal
Method in brief: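 HepG2 cells transiently transfected with multiplexed cis-element reporter units measure endogenous GATA activity; after 24 h compound exposure, reporter mRNA quantified by RT-PCR and capillary electrophoresis. Changes fitted in both directions vs DMSO.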

[10] = ATG_GLI_CIS: Attagene CIS-FACTORIAL HepG2 Assay for human Zinc Finger Protein GLI1 (AID 2282945); conditions: HepG2, Attagene cis-factorial reporter mRNA, GLI element; actives raise or lower the signal
Method in brief: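 Bidirectional curve fits relative to DMSO, using reporter mRNA levels from RT-PCR plus capillary electrophoresis. Cells were HepG2 transiently carrying cis-regulated reporter constructs, harvested 24 h after dosing.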

[11] = target: Bile acid receptor (Homo sapiens) (UniProt Q96RI1); test: ATG_IR1_CIS: Attagene CIS-FACTORIAL HepG2 Assay for human Nuclear Receptor Subfamily 1 Group H Member 4 (NR1H4), IR1 submotif (AID 2282946); conditions: IR1 reporter transcription, actives raise or lower the signal
Bile acid receptor (Homo sapiens), sequence (Q96RI1 whole entry, looked up, the tested form may be a part): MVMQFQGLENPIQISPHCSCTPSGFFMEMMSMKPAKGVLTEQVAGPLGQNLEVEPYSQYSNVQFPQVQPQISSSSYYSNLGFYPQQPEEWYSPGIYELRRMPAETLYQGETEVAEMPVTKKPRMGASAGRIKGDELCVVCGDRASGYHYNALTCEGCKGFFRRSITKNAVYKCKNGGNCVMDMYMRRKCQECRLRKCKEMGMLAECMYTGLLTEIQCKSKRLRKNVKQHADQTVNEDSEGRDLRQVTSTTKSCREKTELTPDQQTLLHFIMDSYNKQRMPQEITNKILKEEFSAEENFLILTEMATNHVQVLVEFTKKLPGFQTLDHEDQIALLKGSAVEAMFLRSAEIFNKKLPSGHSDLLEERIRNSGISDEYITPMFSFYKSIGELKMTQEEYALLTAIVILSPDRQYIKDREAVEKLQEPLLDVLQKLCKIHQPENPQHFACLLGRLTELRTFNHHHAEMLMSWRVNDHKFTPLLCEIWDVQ
Method in brief: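 Cells (human HepG2) carry transiently transfected cis-promoter reporter transcription units. Compounds are incubated 24 h, total RNA is reverse-transcribed and amplified, and labelled fragments are resolved by capillary electrophoresis. Curves use DMSO as baseline.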

[12] = ATG_GRE_CIS: Attagene CIS-FACTORIAL HepG2 Assay for human Glucocorticoid Response Elements (GRE) (AID 2282947); conditions: HepG2 GRE cis-reporter, Attagene multiplex mRNA; actives raise or lower the signal
Method in brief: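 Transient MRTU transfection of human HepG2 liver cells; cis-regulated reporters report endogenous factors. 24 h dosing → RNA isolation → RT-PCR → 6-FAM primer extension → HpaI cut → CE fragment analysis. Bidirectional fit, DMSO negative control.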

[13] = ATG_ISRE_CIS: Attagene CIS-FACTORIAL HepG2 Assay for human Interferon Regulatory Factor 1 (IRF1) binding to an Interferon-Stimulated Response Element (ISRE) (AID 2282948); conditions: HepG2 ISRE cis-reporter (Attagene), mRNA transcription readout; actives raise or lower the signal
Method in brief: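 HepG2 cells transiently transfected with multiplexed cis-promoter reporter units; after 24 h compound exposure, reporter mRNA quantified by RT-PCR, FAM labelling, HpaI digestion and capillary electrophoresis. Bidirectional fit versus DMSO baseline.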

[14] = ATG_M_32_CIS: Attagene CIS-FACTORIAL HepG2 Assay for M32 Transcription Factor (Internal Marker) (AID 2282949); conditions: HepG2 Attagene cis-factorial M32 reporter, mRNA; actives raise or lower the signal;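 further: background control marker of the multiplexed CIS panel rather than a real target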
Method in brief: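 Fluorescent capillary electrophoresis peaks of HpaI-digested, FAM-labelled RT-PCR reporter products give the signal. Source: transiently transfected human liver HepG2 cells, 24 h after chemical dosing; bidirectional fitting against DMSO.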

[15] = target: Hypoxia-inducible factor 1-alpha (Homo sapiens) (UniProt Q16665); test: ATG_HIF1a_CIS: Attagene CIS-FACTORIAL HepG2 Assay for human Hypoxia Inducible Factor 1 (HIF1A) (AID 2282951); conditions: HepG2 Attagene cis-factorial HIF1a reporter transcription; actives raise or lower the signal
Hypoxia-inducible factor 1-alpha (Homo sapiens), sequence (Q16665 whole entry, looked up): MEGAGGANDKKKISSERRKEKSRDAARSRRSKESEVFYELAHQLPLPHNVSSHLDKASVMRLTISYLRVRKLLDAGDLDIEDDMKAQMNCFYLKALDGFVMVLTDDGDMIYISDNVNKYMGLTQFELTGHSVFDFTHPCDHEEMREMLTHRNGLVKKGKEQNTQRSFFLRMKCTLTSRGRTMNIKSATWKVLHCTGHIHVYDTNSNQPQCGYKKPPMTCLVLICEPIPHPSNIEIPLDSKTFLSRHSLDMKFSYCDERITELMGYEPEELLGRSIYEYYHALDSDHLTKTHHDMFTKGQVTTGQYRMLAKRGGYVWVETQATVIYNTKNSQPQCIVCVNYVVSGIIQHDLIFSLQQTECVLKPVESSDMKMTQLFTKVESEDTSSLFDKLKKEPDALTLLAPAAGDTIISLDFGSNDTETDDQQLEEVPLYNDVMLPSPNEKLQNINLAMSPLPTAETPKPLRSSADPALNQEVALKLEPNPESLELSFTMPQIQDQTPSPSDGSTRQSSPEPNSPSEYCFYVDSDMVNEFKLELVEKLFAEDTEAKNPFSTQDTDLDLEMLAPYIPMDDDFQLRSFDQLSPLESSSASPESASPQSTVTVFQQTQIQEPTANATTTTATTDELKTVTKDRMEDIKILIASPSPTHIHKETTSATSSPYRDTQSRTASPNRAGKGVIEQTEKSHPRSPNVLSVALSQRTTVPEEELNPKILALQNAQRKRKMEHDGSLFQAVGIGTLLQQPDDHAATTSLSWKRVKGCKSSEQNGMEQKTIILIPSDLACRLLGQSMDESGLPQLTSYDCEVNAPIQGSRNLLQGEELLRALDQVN
Method in brief: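 RT-PCR/capillary electrophoresis fluorescence readout of reporter transcripts from endogenous-TF-driven cis elements in transfected HepG2 cells, 24 h exposure; activity fitted in both directions against DMSO controls.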

[16] = target: Heat shock factor protein 1 (Homo sapiens) (UniProt Q00613); test: ATG_HSE_CIS: Attagene CIS-FACTORIAL HepG2 Assay for human Heat Shock Transcription Factor 1 (HSE) (AID 2282953); conditions: HepG2 HSE cis-reporter, Attagene RNA transcription; actives raise or lower the signal
Heat shock factor protein 1 (Homo sapiens), sequence (Q00613 whole entry, looked up): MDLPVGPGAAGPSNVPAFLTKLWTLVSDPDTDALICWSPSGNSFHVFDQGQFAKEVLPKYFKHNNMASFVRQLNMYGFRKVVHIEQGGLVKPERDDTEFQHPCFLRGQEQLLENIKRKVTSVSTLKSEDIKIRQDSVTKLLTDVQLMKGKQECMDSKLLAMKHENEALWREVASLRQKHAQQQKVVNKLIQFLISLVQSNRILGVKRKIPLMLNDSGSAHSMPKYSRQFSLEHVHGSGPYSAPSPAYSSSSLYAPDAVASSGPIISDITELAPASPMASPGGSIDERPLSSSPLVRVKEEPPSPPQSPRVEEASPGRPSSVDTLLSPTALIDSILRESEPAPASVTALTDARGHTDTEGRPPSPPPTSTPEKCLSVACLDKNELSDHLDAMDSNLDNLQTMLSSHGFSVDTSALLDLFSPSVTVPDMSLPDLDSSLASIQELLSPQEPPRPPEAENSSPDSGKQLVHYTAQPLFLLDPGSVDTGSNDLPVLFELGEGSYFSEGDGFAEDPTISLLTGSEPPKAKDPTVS
Method in brief: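 HepG2 cells transfected with cis-promoter reporter units sensing endogenous transcription factor activity; reporter mRNA quantified 24 h post-dose by RT-PCR and capillary electrophoresis of 6-FAM-labelled products. Bidirectional fitting against DMSO.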

[17] = ATG_MRE_CIS: Attagene CIS-FACTORIAL HepG2 Assay for human Metal Responsive Element (MRE) (AID 2282954); conditions: HepG2 MRE cis-reporter transcription, Attagene multiplex; actives raise or lower the signal
Method in brief: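 Transient MRTU transfection of HepG2 (FuGene 6); 24 h dosing; total RNA → oligo(dT) RT, PCR, 6-FAM primer extension, HpaI cut, CE. Bidirectional fit vs DMSO.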

[18] = ATG_M_61_CIS: Attagene CIS-FACTORIAL HepG2 Assay for M61 Transcription Factor (Internal Marker) (AID 2282937); conditions: HepG2 Attagene CIS-FACTORIAL M61 internal marker reporter; actives raise or lower the signal
Method in brief: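 Readout: fluorescent reporter mRNA fragments resolved by capillary electrophoresis after RT-PCR. Transiently transfected human HepG2 cells carried MRTU constructs reporting endogenous TF activity; 24 h chemical exposure; gain or loss of signal fitted relative to DMSO.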

[19] = target: Hepatocyte nuclear factor 6 (Homo sapiens) (UniProt Q9UBC0); test: ATG_HNF6_CIS: Attagene CIS-FACTORIAL HepG2 Assay for human Hepatocyte Nuclear Factor 6 (HNF6) (AID 2282952); conditions: HepG2 Attagene cis-factorial HNF6 reporter transcription; actives raise or lower the signal
Hepatocyte nuclear factor 6 (Homo sapiens), sequence (Q9UBC0 whole entry, looked up): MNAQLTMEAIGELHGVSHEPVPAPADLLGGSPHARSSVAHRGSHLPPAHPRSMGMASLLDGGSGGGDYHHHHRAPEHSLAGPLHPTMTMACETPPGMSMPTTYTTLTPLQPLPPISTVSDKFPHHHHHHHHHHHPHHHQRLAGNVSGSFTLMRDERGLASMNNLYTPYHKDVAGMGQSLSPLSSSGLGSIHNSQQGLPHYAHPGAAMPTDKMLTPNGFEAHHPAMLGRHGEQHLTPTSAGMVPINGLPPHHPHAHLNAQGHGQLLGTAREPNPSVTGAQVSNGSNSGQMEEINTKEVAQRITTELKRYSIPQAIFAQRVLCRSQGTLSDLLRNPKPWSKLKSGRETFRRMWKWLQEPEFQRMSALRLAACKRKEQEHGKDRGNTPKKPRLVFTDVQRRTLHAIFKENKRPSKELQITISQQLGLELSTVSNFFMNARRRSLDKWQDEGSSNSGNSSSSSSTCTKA
Method in brief: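 HepG2, transient MRTU transfection (cis promoters); 24 h chemical exposure; total RNA → oligo(dT) RT → PCR → 6-FAM labelling → HpaI cut → CE; bidirectional fit vs DMSO.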

[20] = ATG_M_06_CIS: Attagene CIS-FACTORIAL HepG2 Assay for M06 Transcription Factor (Internal Marker) (AID 2282950); conditions: HepG2 Attagene CIS-FACTORIAL M06 internal marker reporter; actives raise or lower the signal
Method in brief: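 Internal background marker within multiplexed cis-reporter HepG2 system. Cells transiently transfected, dosed 24 h; reporter mRNA measured by RT-PCR, HpaI digestion and capillary electrophoresis. Bidirectional fit relative to DMSO.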

Measured: AC50

CC1COC(=O)O1 (stereo not given)
not listed: [18] | [19] | [20]
inactive: all other assays above

CC(C)(C)c1cccc(O)c1
not listed: [5] | [11] | [15] | [16] | [20]
inactive: all other assays above

CC(C)(C)C1CCC(O)CC1 (stereo not given)
not listed: [5] | [7] | [9] | [11] | [19]
inactive: all other assays above

C=CC(O)CCCCC (stereo not given)
active: [3] 100 µM | [8] 100 µM | [15] 26.9 µM
not listed: [5] | [11] | [12]
inactive: all other assays above

CCCCCCCC1CCCC1=O (stereo not given)
not listed: [5] | [11] | [12] | [17]
inactive: all other assays above

C1CCCNCC1
not listed: [5] | [11]
inactive: all other assays above

c1ccc(Sc2ccccc2)cc1
not listed: [5] | [7] | [11] | [12] | [14] | [16]
inactive: all other assays above

O=S(=O)(O)c1cc(S(=O)(=O)O)c2c(N=Nc3ccccc3)c(O)ccc2c1
not listed: [5] | [9] | [11]
inactive: all other assays above

C=CC(=O)OCCCCCC
not listed: [5] | [11] | [12] | [16]
inactive: all other assays above
